Screening results (PubChem BioAssay)
Exocytosis inh: lytic granule exocytosis inhibition; inhibition, % at 10 µM; 360,000 compounds, 0.66% hits; AID 651702; TALL-104 LAMP-1 surface exposure, flow cytometry; cells stimulated with thapsigargin and PMA;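 active means inhibition above about 55%, limit read from the data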
IDE act: IDE (human) activation, cell-based | 340,000 compounds, 0.073% hits | AID 493087 | P14735 | activation, % at 5.96 µM | HEK cells, FAbeta-B cleavage, fluorescence polarization; 0% vehicle, 100% cell-free pure enzyme wells;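 active means activation above the mean of all tested compounds plus 3 SD, set per screening campaign, cut at about 17% in these data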
PP5 inh: blocks human protein phosphatase 5 activity | 320,000 compounds, 0.18% hits | P53041 | purified PP5c, OMFP substrate fluorescence | inhibition, % at 6.7 µM;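 active means inhibition above the campaign's mean inhibition across all tested compounds plus 3 SD, cut at about 9.5% in these data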
Target sequence (P53041 whole entry, looked up): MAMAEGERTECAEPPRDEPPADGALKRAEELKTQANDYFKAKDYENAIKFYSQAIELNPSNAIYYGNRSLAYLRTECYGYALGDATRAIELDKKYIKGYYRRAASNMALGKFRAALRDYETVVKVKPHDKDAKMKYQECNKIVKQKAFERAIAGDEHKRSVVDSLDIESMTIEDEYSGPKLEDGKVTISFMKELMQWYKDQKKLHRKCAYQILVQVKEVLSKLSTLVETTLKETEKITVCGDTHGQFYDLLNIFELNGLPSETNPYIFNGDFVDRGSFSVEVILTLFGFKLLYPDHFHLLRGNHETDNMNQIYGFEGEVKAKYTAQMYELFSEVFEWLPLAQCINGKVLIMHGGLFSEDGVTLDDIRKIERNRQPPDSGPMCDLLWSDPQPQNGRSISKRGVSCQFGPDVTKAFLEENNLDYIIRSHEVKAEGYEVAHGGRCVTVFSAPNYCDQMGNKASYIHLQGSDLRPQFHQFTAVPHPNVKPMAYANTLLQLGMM
SKKanGAS inh: inhibitors of SKKanGAS S. pyogenes growth in kanamycin (SK-promoter or general growth effect); 300,000 compounds, 1.3% hits; AID 1662; inhibition, % at 7.5 µM; BacTiter-Glo, 6 h;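 active means mean replicate score, as percent of positive control median, at least 50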;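 further: strain carries kanamycin resistance gene driven by streptokinase promoter and grows in 40 µg/ml kanamycin; loss of luminescence reflects streptokinase promoter inhibition or plain growth inhibition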
IDE cell inh: inhibits human insulin-degrading enzyme in HEK cells; P14735; FAbetaB cleavage, fluorescence polarization; inhibition, % at 5.59 µM; 320,000 compounds, 0.41% hits;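 active means percent inhibition above the average of all tested compounds plus 3 SD, set per screening campaign, cut at about 16% in these data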;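 further: IDE supplied by intact live HEK cells; FP after avidin binding of uncleaved biotin substrate so inhibition keeps polarization high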
PP1 counter: blocks human PP1-alpha phosphatase, a PP5 counter-screen; P62136; purified PP1alpha, OMFP fluorescence; inhibition, % at 6.7 µM; 320,000 compounds, 0.9% hits; AID 2235;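 active means inhibition above the mean inhibition of all tested compounds plus 3 SD, computed separately for each screening campaign, cut at about 15% in these data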
A number is an active result; i = inactive; ? = inconclusive; nt = not tested or not shown. This is a sample that favours compounds with a hit; in the whole collection about 2.8% have one here.

SMILES | Exocytosis inh | IDE act | PP5 inh | SKKanGAS inh | IDE cell inh | PP1 counter
CC(=O)NC1C(OCc2ccccc2)OC2COC(c3ccccc3)OC2C1OCC(=O)O (centres undefined) | i | i | i | i | i | i
CCCCn1c(-c2ccco2)nc2oc3ccccc3c(=O)c2c1=O | i | i | i | 50 | i | i
CCOC(=O)N1CCN(c2ccc(S(=O)(=O)N3CCC(C)CC3)cc2[N+](=O)[O-])CC1 | i | i | i | nt | i | i
O=C(Nc1cccc(-n2cnnn2)c1)c1cccs1 | i | i | i | i | i | i
COc1ccc(C(=O)Nc2sc(C)c(-c3ccccc3)c2C#N)cc1OC | i | i | i | 54.0 | i | i
Cc1ccc(OCC(=O)NNC(=S)NC(=O)C2CCCCC2)c(C)c1 | i | i | i | 90 | i | i
Cc1cccc(CN2CCCC(C(=O)c3ccc4c5c(cccc35)CC4)C2)n1 (centres undefined) | i | i | i | 65 | i | i
COc1ccc(CCN2CC(C(=O)NCCc3ccccc3C)CCC2=O)cc1 (centres undefined) | i | i | i | i | i | i
O=C(COC(=O)c1nc(Cl)ccc1Cl)NNC(=O)c1cccs1 | i | i | i | i | i | i
CCC(Oc1ccccc1)C(=O)Nc1ccccc1N1CCCCC1 (centres undefined) | i | i | i | 61 | i | i
CC(Oc1ccc(-c2ccccc2)cc1)C(=O)N/N=C/c1cccnc1 (centres undefined) | 56 | i | i | i | i | i
CCN(CC)c1ccc(/C=N/Nc2nc3ccccc3[nH]2)cc1 | i | i | nt | 95.5 | nt | nt
Cc1ccnc2nc(C(=O)Nc3nnc(-c4ccc(Cl)cc4)o3)nn12 | i | i | i | i | i | i
CCC(=O)N(C1=C(NC)C(=O)c2ccccc2C1=O)C(C)C | i | i | i | i | i | i
CC1CN(S(=O)(=O)c2ccc(C(=O)Nc3nnc(-c4ccccn4)o3)cc2)CC(C)O1 (centres undefined) | i | i | i | i | i | i
NC(Cc1ccccc1)c1csc(Nc2ccc(C(=O)c3ccccc3)cc2)n1 (centres undefined) | i | nt | nt | nt | nt | nt
CCCCNc1c(-c2ccc(SC3CCCCC3)cc2)nc2ccccn12 | i | i | i | 71 | i | i
O=C(O)C1CC=CCC1C(=O)N1CCN(c2nc(-c3ccccc3)c3ccccc3n2)CC1 (centres undefined) | i | i | i | i | i | i
O=C(NNC(=O)c1cc(-c2ccccc2)nc2ccccc12)Nc1cccc(Cl)c1 | i | i | i | ? | i | i
O=C(O)c1cccnc1SCc1cccc(Br)c1 | i | i | i | i | i | i
COc1ccc(N2CCN(Cc3nc(N)nc(Nc4ccc(C)c(Cl)c4)n3)CC2)cc1 | i | i | i | 74.1 | i | i
CC(=O)N1c2ccc(S(=O)(=O)N3CCC(C(=O)Nc4cc(C)ccn4)CC3)cc2CC1C (centres undefined) | i | i | i | 52 | i | i
COc1cc2sc3ccc(C#CC4(O)CCCCC4)cc3c(=O)c2cc1OC | i | i | i | i | i | i
CC1CC(C)(C)NC(=S)N1CCCC(=O)NCCc1ccc(Cl)cc1 (centres undefined) | i | i | i | i | i | i
CCCNC(=O)NNC(=O)c1ccc(F)cc1 | i | i | i | i | i | i
SMILES | Exocytosis inh | IDE act | PP5 inh | SKKanGAS inh | IDE cell inh | PP1 counter
COc1ccc(-c2oc(NC(=O)CSc3ncn[nH]3)c(C#N)c2-c2ccc(OC)cc2)cc1 | i | i | i | 70 | i | i
CSc1cccc(NC(=O)CNC(=O)C2CCCCC2)c1 | i | i | i | i | i | i
CCN(c1ccccc1)S(=O)(=O)c1cccc(C(=O)N(C)CC(=O)Nc2ccc(F)c(F)c2F)c1 | i | i | nt | nt | nt | nt
CCOC(=O)c1c(-c2ccccc2)oc2ccc(OC(C)C(=O)O)cc12 (centres undefined) | i | i | i | i | i | i
O=C(Nc1nc(-c2ccccn2)cs1)C1CCCC1 | i | i | i | i | i | i
Cc1n[nH]c(C)c1Cc1c(F)cccc1Cl | i | i | i | i | i | i
CC(C(=O)Nc1ccc(C(N)=O)cc1)N1C(=O)c2ccccc2S1(=O)=O (centres undefined) | i | i | i | i | i | i
COc1ccc(/C=N/NC(=O)c2cccnc2)cc1COc1ccc([N+](=O)[O-])cc1 | 61 | i | i | i | i | i
COc1cc(C2c3[nH]c4ccccc4c3CCN2Cc2cn(C)nc2C)ccc1F (centres undefined) | i | i | i | i | i | i
CCC(=O)NC(c1ccc(OC)c(OC)c1)c1cc(Cl)c2cccnc2c1O (centres undefined) | i | i | nt | 56 | nt | nt
CCc1nnc(NC(=O)c2ccc(S(=O)(=O)N3CCc4ccccc4C3)cc2)s1 | i | i | i | i | i | i
Brc1ccccc1OCCNCc1ccccc1 | i | i | i | i | i | i
O=C(OCc1csc(-c2ccccc2)n1)c1ccccc1O | i | i | i | 50 | i | i
CCC(=O)N(CC)C1=C(O)c2ccccc2C(=O)C1=O | 92 | i | i | i | i | i
O=C(c1ccco1)N1CCN(S(=O)(=O)c2c(Cl)cccc2Cl)CC1 | i | i | i | i | i | i
COc1cccc(-c2nnc(NC(=O)c3ccc(S(=O)(=O)N4CCOCC4)cc3)o2)c1 | i | i | i | 88 | i | i
O=C(Nc1ccc(Cl)cc1)Nc1ccc(N2CCCC2)c(S(=O)(=O)Nc2ccccc2Cl)c1 | i | i | i | i | i | 17
CCc1ccccc1NC(=O)NC1CCCCCCC1 | i | i | nt | nt | nt | nt
CC(=O)OC1(C(C)=O)CCC2C3CC(Cl)C4=CC(=O)CCC4(C)C3CCC21C (centres undefined) | i | i | nt | nt | nt | nt
O=C(Nc1nnc(-c2ccccc2)o1)c1ccc(Cl)cc1 | i | i | i | 92 | i | i
CCOc1ccc(OCc2ccc(C(=O)N/N=C(\C)c3ccccn3)cc2)cc1 | i | i | i | 92.5 | i | i
O=C(Nc1nnc(-c2ccco2)o1)c1ccc(Cl)cc1 | i | i | i | 87 | i | i
CN(Cc1nc(Cc2ccccc2F)no1)Cc1cccc2ncccc12 | i | i | i | i | i | i
O=C(NC(c1ccccc1)c1cc(Cl)c2cccnc2c1O)c1cccnc1 (centres undefined) | nt | nt | i | 94 | i | i
FC(F)Sc1ccc(NC(=S)NC(c2ccccc2)c2ccccc2)cc1 | i | i | i | 125.5 | i | i
Oc1c(Br)cc(Br)cc1C=Nc1cccc2ncccc12 | 67 | i | i | i | i | i
O=[N+]([O-])c1ccc(/C=N/Nc2nc(N3CCCCCC3)nc(N3CCCCCC3)n2)o1 | i | i | i | 75 | i | i
COc1ccccc1C(=O)NNC(=O)C(=O)Nc1cccc(Cl)c1C | i | i | i | 53 | i | i
CCOC(=O)c1c(C)[nH]c(C(=O)N/N=C/c2cc([N+](=O)[O-])ccc2O)c1C | i | i | i | 80 | i | i
